Test results published in ChEMBL document CHEMBL3988442, “University of Dundee, Small-Polar-MMV Screening Library” (2021).
Screen size: about 48,000 compounds; about 13,000 (27%) showed an effect of 50% or more. Some of the results follow.

system: Wolbachia pipientis; assay: Anti-Wolbachia Cell-Based Screen; type: functional; design: scale not given: in the data most compounds retested in dose-response had high values; settings: 5 µM

Structure (SMILES) | Percent Effect
COCCNC(=O)C1CN(Cc2ccsc2)Cc2ccnn2C1 (centres undefined) | 3.328%
CN(C)C(=O)N1CC(=O)NCC12CCN(C(=O)c1ccco1)C2 (centres undefined) | -32.82%
CCCN1CCC(N2CCC(Cn3cc(CC(C)O)nn3)CC2)CC1 (centres undefined) | -21.76%
CNC(=O)[C@H]1C[C@@H]2CN(Cc3csc(C)n3)C[C@@H]2N1S(C)(=O)=O.O=C(O)C(F)(F)F | 110%
CCc1n[nH]c(C2CN(C(=O)c3ccc(Cl)cn3)CCO2)n1 (centres undefined) | 105.2%
O=C(c1ccn(-c2cccc(Cl)c2)n1)N1CCN(C2CC2)CC1 | 7.351%
CCc1nccn1C1CCCN(C(=O)c2cnc[nH]2)C1 (centres undefined) | 2.73%
Cc1ccc(C(=O)N2CCc3c(CNS(C)(=O)=O)cncc3C2)o1.Cl | -12.96%
COc1ccc(CN(C(=O)C2CCCOC2)c2ccncc2)cc1 (centres undefined) | -5.222%
CN1C(=O)CC2(CCN(S(=O)(=O)c3cccs3)CC2)c2ccccc21 | 10.11%
Cn1cc(C2CC(=O)NC23CCN(C(=O)C2CC=CC2)CC3)cn1 (centres undefined) | 98.1%
CC(C)=CCNC1CCCN(c2ccc(C)nn2)C1 (centres undefined) | -19.9%
c1ccc(-c2cc(CN3CCC(c4ccn[nH]4)CC3)on2)cc1 | -18.74%
CC(C)NS(=O)(=O)c1cc(C(=O)O)cc(-c2ccccc2CN(C)C)c1 | 9.283%
COc1cc(/C=C/c2ncc(C(=O)O)s2)cc(Cl)c1OC | 96.03%
CN(Cc1nc2ccccc2[nH]1)C(=O)CN(C)c1ccccc1 | -21.88%
COCCN1CCc2cc(C(=O)O)c(NCC3CC3)nc2CC1.O=C(O)C(F)(F)F.O=C(O)C(F)(F)F | 96.69%
Cc1cc(N2CCN(Cc3ccsc3)C(CCO)C2)nc(N)n1 (centres undefined) | 18.89%
CN(C)CCOCc1nnc2n1CCN(Cc1ccco1)C2.O=C(O)C(F)(F)F.O=C(O)C(F)(F)F | -14.14%
CN1CCN(c2cc(NC(=O)Cn3ccc4ccccc43)ncn2)CC1 | -1.04%
O=C(Nc1ccccc1)C1CN(C(=O)c2cccs2)CC12CCOCC2 (centres undefined) | -0.3117%
CCOC(=O)Cc1csc(NC(=O)c2ccc(=O)[nH]n2)n1 | 95.75%
COC1CCN(C(=O)Nc2cc(C(F)(F)F)c[nH]c2=O)CC1 | 107.9%
COc1cc(C(C)=O)ccc1SCC(=O)Nc1cc(C)n[nH]1 | 8.192%
CC(C)c1noc(CS(=O)(=O)Cc2nc(C(C)C)no2)n1 | -3.73%
Cc1ccc2c(c1)[C@@H](CC(=O)N1CCN(C)CC1)CCO2 | 86.47%

Structure (SMILES) | Percent Effect
COCCC1(C(=O)O)CCCN(Cc2cc3c(cc2Cl)OCO3)C1 (centres undefined) | 4.782%
O=C(O)C(F)(F)F.O=C([C@H]1COC[C@H]2CN(C3CCCCC3)C[C@H]21)N1CCOCC1 | -10.34%
CC(C)=CCCN1CCN(C)C2(CCC(=O)N(C)CC2)C1 (centres undefined) | 4.747%
c1cc(-c2cn3nccc3nc2C2CCCCC2)nc(N2CCCC2)n1 | 96.94%
Cc1noc(C)c1CN1CCC2(CC1)CC(Oc1cccnc1)CO2.O=C(O)C(F)(F)F (centres undefined) | 0.1924%
Cn1cnnc1C1CCCN(C(=O)c2cc(Cl)cc(Cl)c2)C1 (centres undefined) | 113.5%
COc1ccc(C(=O)N2CCO[C@H]3[C@H](OCC4CC4)CC[C@@H]32)cc1F | -4.788%
NS(=O)(=O)c1cnc(NCC2(c3ccccc3)CCC2)s1 | -8.019%
c1cc(N2CCCCC2)ccc1-c1noc(CN2CCOCC2)n1 | 101.7%
Cc1nc(O)c2c(n1)CCN(Cc1cc(C)sc1C)CC2 | 92.9%
CS(=O)(=O)N1CCN(c2ccc(Nc3ccccn3)nn2)CC1 | 2.595%
CC(=O)c1cc(CC(=O)NCc2cccc(F)c2F)cs1 | -6.344%
CNC(=O)CN1CC[C@H]2CN(C(=O)c3ccccc3C)C[C@H]2C1.O=C(O)C(F)(F)F | 117.7%
CC(=O)N1CCN(CC2CCOc3ccccc3C2)CC1 (centres undefined) | -15.11%
COc1ccccc1C(=O)N1CC(=O)N(CC2CC2)CC(O)C1 (centres undefined) | 108.3%
CN(CC(=O)NC(C)(C)C)Cc1nc(-c2ccccc2)c[nH]1 | -12.75%
Cc1noc(C)c1CNc1cccc(C(=O)N2CCCC(O)C2)c1 (centres undefined) | 6.213%
NC1CCN(C2CCN(c3ccc(-c4ccco4)cc3)CC2)CC1 | -26.06%
COc1ccccc1CCNC(=O)N1CCCC(c2nncn2C)C1 (centres undefined) | 0.4535%
O=C1CC(c2cccs2)Cc2nc(O)c(C(=O)N3CCCC3)cc21 (centres undefined) | -9.305%
CCn1nccc1CNc1[nH]cnc2nncc1-2 | 87.91%
O=S(=O)(Nc1cnn(C2CCOCC2)c1)c1ccc(Br)cc1 | 132.2%
Cc1cn2c(n1)C(CNCc1cnn3ccccc13)CCC2 (centres undefined) | 10.2%
CCCN1CCC(N2CCC(Cn3cc(C4CC4)nn3)CC2)CC1 | -14.8%
CC(=O)N[C@@H]1CN(C(=O)CC2CC2)C[C@H]1O | 207.4%
Cc1ccccc1OCCC(=O)N(C)Cc1c(C)noc1C | -17.09%

Structure (SMILES) | Percent Effect
Cc1nc(O)cc([C@@H]2CN(S(=O)(=O)N(C)C)C[C@H]2c2ccccc2F)n1 | 136.9%
O=C1NC[C@@]2(C(=O)O)CN(Cc3cccc(OC4CCCC4)c3)C[C@@H]12 | -26.72%
CC(CNS(C)(=O)=O)Oc1cccc(Cl)c1 (centres undefined) | -10.77%
CSCCC(NC(N)=O)C(=O)NCc1c(C)nn(-c2ccccc2)c1C (centres undefined) | -8.181%
CCOC(=O)CN1CCC(C(=O)c2cc(F)ccc2F)CC1 | -15.3%
C/C=C(\C)CN1CCCn2nc(CNC(=O)C3CCC3)cc2C1 | 8.995%
Cc1ccc(N2CCCc3sc(C(=O)NCC4CCCO4)nc32)nn1 (centres undefined) | 101.4%
CC(=O)N1CCN(C(=O)CNc2cccc(OC(F)F)c2C)CC1 | -4.859%
COCC(=O)N1CCC(c2cccc(Cc3ccc(F)cc3)n2)CC1 | -12.66%
CCN(Cc1nccn1C)C(=O)c1ccc(NCc2cnn(C)c2)nc1 | -21.14%
CC(C)CC(C)NC1CCN(c2ccc(-c3cscn3)cc2)CC1 (centres undefined) | 3.924%
CN(C)C(=O)COCC1CN(Cc2ccco2)Cc2ncn(C)c21.O=C(O)C(F)(F)F.O=C(O)C(F)(F)F (centres undefined) | 91.74%
CCOC[C@@H]1CCC[C@]12CN(S(=O)(=O)c1cn(C)cn1)CCO2 | 118.4%
Cc1ccc(N2CC[C@H]3O[C@@H](C(=O)NCc4ccco4)CC[C@H]32)nn1.O=C(O)C(F)(F)F | 17.63%
Cc1ccccc1CNC(=O)C1CCN(Cc2nccn2C)CC1 | 101.3%
CN1CCC(Cc2cc(Nc3ncccn3)ncn2)CC1 | -2.002%
CNC(=O)c1nc(COc2c(C)occc2=O)no1 | 98.73%
CNC(=O)[C@H]1C[C@H]2OCC[C@H]2N(Cc2cccc3ccccc23)C1.O=C(O)C(F)(F)F | 25.43%
CN(Cc1nc(-c2cccnc2)no1)C(=O)c1cccn1C | -3.845%
CCn1cc(C(=O)Nc2ccc(C)cc2C(=O)OC)cn1 | -8.405%
COc1cccc2c1OCC(NCCc1cnn(-c3ccccc3)c1)C2 (centres undefined) | -5.519%
CCOCC(=O)NC(C)c1cc(C)ccc1C (centres undefined) | 4.424%
CC(=O)NCCNC(=O)C1(Oc2cccnc2C)CCNCC1 | -9.586%
O=C(NCC1CC[C@@H]2[C@@H]1OCCN2Cc1cccs1)c1ccco1.O=C(O)C(F)(F)F (some centres undefined) | 0.6461%
O=C(NCCc1ccncc1)[C@H]1C[C@@H]2CCN(c3nncs3)C[C@H]2O1 | 96.02%
CNC(=O)c1cnc2n1CCN(C(=O)Cc1ccccn1)C2 | -2.51%

Structure (SMILES) | Percent Effect
Cc1cc(C(=O)NCCn2nc3ccccn3c2=O)[nH]n1 | -11.84%
CN1C(=O)CC(C(=O)O)C12CCN(Cc1ccc(Cl)c(F)c1)CC2 (centres undefined) | -9.63%
Cc1ccc(-c2nnc(CN3CCc4cnc(C)nc4C3)o2)cc1 | -1.089%
COc1ccc(NC(=O)N2CCCC2c2ccco2)cc1OC (centres undefined) | 20.26%
CS(=O)(=O)CCCNc1cccc(COC2CCCCC2)c1 | 108.4%
Cl.O=C(c1cccc(F)c1)N1CCCC1c1ncc2c(n1)CCNC2 (centres undefined) | 105.4%
NC(=O)C1Cc2ccccc2CN1CCC(=O)N1CCc2ccccc21 (centres undefined) | -4.733%
O=C(Cn1nnc(-c2ccc(F)cc2)n1)N1CCOCC(O)C1 (centres undefined) | -9.782%
COCCc1noc(-c2ccc(-c3ccc(N)nc3)nc2)n1 | 3.848%
CCCn1nc2c(cc1=O)CN(Cc1ncc(C(C)(C)C)o1)CC2 | 7.183%
COc1cc(N2CCC(c3nccn3Cc3ccccn3)CC2)ncn1 | 2.703%
CCn1nc2c(cc1=O)CN(CC(=O)Nc1nncs1)CC2 | 94.86%
COCCn1ccc2ccc(NC(=O)NCc3noc(C)n3)cc21 | -17.56%
Cc1cc(OCC(=O)NC(C)c2ccc(N3CCOCC3)cc2)no1 (centres undefined) | -0.3596%
COCCNc1ccccc1CNC(=O)NCc1ccc(C)s1 | -4.597%
Cn1cc(CN2CCc3nc4sccc4c(=O)n3CC2)cn1 | 107.2%
CCNC(=O)[C@@H]1C[C@H](N)CN1C(=O)Cc1cc(C)ccc1C | -8.677%
CC(C)(C)n1ncc2c(=O)[nH]c(N3CC(O)C3)nc21 | 23.02%
COc1cc(CNCc2ccc(C(C)O)cc2)cc2c1OCO2 (centres undefined) | 0.7709%
Cc1noc(C2CCN(C(C)c3nc(C(C)(C)C)no3)CC2)n1 (centres undefined) | 4.561%
COc1cccc(C(=O)N2CCN(C(=O)CCn3ccnc3)CC2)c1 | -2.961%
CC(C)(CNC(=O)Nc1ccc(S(=O)(=O)C(F)F)cc1)N1CCOCC1 | 14.64%
CCn1c(C2CCNCC2)nn(CCCc2ccccc2)c1=O | 0.4782%
O=C(O)C(=O)O.c1cncc(-c2noc(C3CN(Cc4cccs4)C3)n2)c1 | 13.98%
CC(C)c1noc(-c2cccc(OCC(N)=O)c2)n1 | 109.4%
CC(C)N(C(=O)Cn1nc2n(c1=O)CCCCC2)C1CCC1 | 81.53%
